Drawing on PubChem BioAssay (Tox21), this text covers Potency and outcome for eight compounds.

Each structure is given as a SMILES string. “And” between values parts separate entries of the source, which are not always exact repeats. Equal values may be shown once. A number with no mark means an inactive call. Results filed as inconclusive are left out. The source made the active and inactive calls. Unless noted, calls follow the shape of the dose curve; as a rule, active = well fitted curve in the direction sought with a large enough effect in the repeat runs; inconclusive = weak or mixed curves; inactive = no such curve, though single readings can be large; an effect the other way counts as inactive or inconclusive.

A short description of experiment [1]: qHTS assay for small molecules that induce genotoxicity in human embryonic kidney cells expressing luciferase-tagged ATAD5 (AID 651632). Also: nearly all actives have a fitted effect of over 15% in size. An outline of the steps: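 Genotoxicity read-out via ATAD5-luciferase: HEK293T cells, 16 hr compound incubation at 37C, Amplite detection.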
In general terms: Quantitative high-throughput screening tests each substance at several concentrations.

A short description of experiment [2]: qHTS assay for small molecule agonists of the p53 signaling pathway - cell viability (AID 651633; calls by dose curve; also: nearly all actives have a fitted effect of over 30% in size; also: potency is read from the fitted curve at half-maximal effect). Put shortly: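 p53RE-bla cells were treated with compound for 16 hours at 37 C. Cytotoxicity was then measured as CellTiter-Glo luminescence after 30 min at room temperature.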
Experiment [3] is described as follows: qHTS assay for small molecule disruptors of the mitochondrial membrane potential (AID 720635). Also: potency is read from the fitted curve at half-maximal effect. An outline of the steps: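 HepG2 cells exposed to compound 1 hr at 37C, then Mito-MPS dye 30 min. Ratio read of aggregate (540/590 nm) versus monomer (490/535 nm) fluorescence.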
Experiment [4] is described as follows: qHTS assay to test for compound auto fluorescence at 590 nm (red) in HepG2 cells (AID 720674). An outline of the steps:
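HepG2 cells, 2,000 per well in MEM with 10% FBS, attached overnight at 37 C, then got 23 nL compound or DMSO. After 1 hr at 37 C, 5% CO2, red fluorescence was read at 540/590 nm against Rose Bengal sodium as reference.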

Experiment [5] can be described thus: qHTS assay to test for compound auto fluorescence at 535 nm (green) in HepG2 cells (AID 720675).
Experiment [6] in a line: qHTS assay to test for compound auto fluorescence at 590 nm (red) in HEK293 cells (AID 720679). An outline of the steps:
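Red-channel autofluorescence (Ex/Em 540/590 nm; Rose Bengal sodium reference) was measured after overnight 37C, 5% CO2 exposure of attached HEK293 cells, 2,000 per well in medium with 10% dialyzed FBS.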

Experiment [7] can be described thus: qHTS assay to test for compound auto fluorescence at 535 nm (green) in HEK293 cells (AID 720680).
Experiment [8] in a line: qHTS assay to test for compound auto fluorescence at 460 nm (blue) in HEK293 cell free culture (AID 720681). An outline of the steps:
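Compounds were added to cell-free DMEM with 10% FBS and fluorescence read directly. The blue channel used 405 nm excitation and 460 nm emission, with triamterene as the reference fluorophore.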

Experiment [9] is described as follows: qHTS assay to test for compound auto fluorescence at 535 nm (green) in HEK293 cell free culture (AID 720682). An outline of the steps: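 No cells present: wells hold DMEM supplemented with 10% FBS, into which compound or vehicle is pinned. Green emission is then recorded (485 nm excitation, 535 nm emission) and scaled to fluorescein.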
The nature of experiment [10]: qHTS assay to test for compound auto fluorescence at 590 nm (red) in HEK293 cell free culture (AID 720683). Put shortly:
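Cell-free wells of DMEM with 10% FBS received compound, and intrinsic fluorescence was read at excitation/emission 540/590 nm. Values expressed as equivalence to Rose Bengal sodium.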

Experiment [11] in a line: qHTS assay to test for compound auto fluorescence at 590 nm (red) in HepG2 cell free culture (AID 720684). Put shortly: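 Compounds are added to culture medium (MEM, 10% FBS) lacking cells, then fluorescence is read at excitation 540 nm, emission 590 nm, with Rose Bengal sodium as the equivalency standard.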
The nature of experiment [12]: qHTS assay to test for compound auto fluorescence at 460 nm (blue) in HepG2 cell free culture (AID 720685). An outline of the steps: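 Compound (23 nL) or DMSO pinned into cell-free MEM with 10% FBS; blue fluorescence read at 405/460 nm excitation/emission, expressed as auto-fluorescence equivalency to triamterene.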
Experiment [13] in a line: qHTS assay to test for compound auto fluorescence at 535 nm (green) in HepG2 cell free culture (AID 720686).
Experiment [14] is described as follows: qHTS assay to test for compound auto fluorescence at 460 nm (blue) in HepG2 cells (AID 720687). An outline of the steps:
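HepG2 cells in MEM with 10% FBS, attached overnight at 37 C, were exposed to compound or DMSO for 1 hr at 37 C, 5% CO2. Blue fluorescence was read at 405/460 nm, with triamterene as reference fluorophore.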

A short description of experiment [15]: qHTS assay for small molecules that induce genotoxicity in human embryonic kidney cells expressing luciferase-tagged ATAD5 - cell viability (AID 651634; calls by dose curve; also: nearly all actives have a fitted effect of over 25% in size; also: potency is read from the fitted curve at half-maximal effect). An outline of the steps:
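Live-cell protease activity (CellTiter-Fluor, fluorescence) indicates viability. HEK293T cells with luciferase-tagged ATAD5; 15.5 hr compound treatment at 37C.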

The nature of experiment [16]: qHTS assay to test for compound auto fluorescence at 460 nm (blue) in HEK293 cells (AID 720678). An outline of the steps: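 Blue-channel (Ex/Em 405/460 nm) intensity measured in HEK293 cultures after overnight compound exposure at 37C; signal expressed relative to triamterene. Cells plated 2,000 per well in 10% dialyzed FBS medium and allowed 4-5 hr to attach.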
In experiment [17] the target is Glucocorticoid receptor (Homo sapiens) (UniProt P04150). The experiment in a line: qHTS assay to identify small molecule agonists of the glucocorticoid receptor (GR) signaling pathway (AID 720691; active = well fitted activation curve with a large enough effect in the signal ratio in the repeat runs, not every such curve was filed as active; the % refers to the signal ratio). Put shortly: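 Beta-lactamase reporter activity, read as fluorescence intensity, was measured in GR-bla HeLa cells exposed to compounds for 18 h at 37 C and then loaded with LiveBLAzer B/G FRET substrate for 2 h at room temperature.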
Chain of Glucocorticoid receptor (Homo sapiens) (P04150 whole entry, looked up): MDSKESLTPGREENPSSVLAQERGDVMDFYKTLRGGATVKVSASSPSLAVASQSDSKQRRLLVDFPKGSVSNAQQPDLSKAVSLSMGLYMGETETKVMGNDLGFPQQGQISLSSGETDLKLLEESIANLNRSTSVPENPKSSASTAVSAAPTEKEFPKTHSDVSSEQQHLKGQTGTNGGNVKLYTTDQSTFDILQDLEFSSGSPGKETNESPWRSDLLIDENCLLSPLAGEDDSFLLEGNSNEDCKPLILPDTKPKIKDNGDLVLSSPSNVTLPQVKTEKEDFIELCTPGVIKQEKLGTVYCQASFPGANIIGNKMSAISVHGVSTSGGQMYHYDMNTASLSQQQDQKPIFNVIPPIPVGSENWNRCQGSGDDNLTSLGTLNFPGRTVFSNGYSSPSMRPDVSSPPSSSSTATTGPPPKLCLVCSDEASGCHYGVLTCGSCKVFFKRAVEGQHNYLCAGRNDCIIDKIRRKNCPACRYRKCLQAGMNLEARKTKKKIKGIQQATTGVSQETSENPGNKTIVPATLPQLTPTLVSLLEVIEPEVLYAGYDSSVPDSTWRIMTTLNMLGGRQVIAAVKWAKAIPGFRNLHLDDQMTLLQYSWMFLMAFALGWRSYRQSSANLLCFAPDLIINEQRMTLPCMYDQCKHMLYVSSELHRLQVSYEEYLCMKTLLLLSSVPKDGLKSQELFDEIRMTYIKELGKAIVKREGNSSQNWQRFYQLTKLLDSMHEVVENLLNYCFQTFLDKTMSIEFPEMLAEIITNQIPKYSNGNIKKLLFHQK

The target is the same in experiment [18]. The experiment in a line: qHTS assay to identify small molecule antagonists of the glucocorticoid receptor (GR) signaling pathway (AID 720692; active = well fitted inhibition curve with a large enough effect in the signal ratio in the repeat runs, not every such curve was filed as active; the % refers to the signal ratio; also: potency is read from the fitted curve at half-maximal effect). An outline of the steps:
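Fluorescence from cleaved LiveBLAzer B/G FRET substrate reports GRE-driven beta-lactamase in HeLa cells; compounds are tested against 5 nM dexamethasone (final) over 18 h at 37 C, substrate incubation 2 h at room temperature.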

Experiment [19] is described as follows: qHTS assay for small molecule disruptors of the mitochondrial membrane potential - cell viability (AID 720634; calls by dose curve;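 also: human HepG2 liver cancer cells; series mostly up to about 83 µM; nearly all actives have a fitted effect of over 20% in size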). An outline of the steps:
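Human hepatoma HepG2 cells were treated for 1 hr with test chemicals, then given m-MPI dye and CellTiter-Glo. Cell viability reflects luminescence proportional to cellular ATP.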

For `CC(C)(C)c1cc([N+](=O)[O-])cc(C(C)(C)C)c1O`, the Potency entry in [1], in experiment [8], in experiment [12] and in experiment [14] was “inactive” in each case. Also, the Potency in [2] was 48.6 µM (active); in [3], 0.122 µM (active). The compound was called inactive in [4], in experiment [5], in experiment [6], in [7], in experiment [9] and in experiment [10]. Further, the outcome in experiment [11] and in experiment [13] was inactive.

With `C[C@@H]1O[C@@H](O[C@H]2C[C@@H](O)[C@]3(CO)[C@H]4[C@H](O)C[C@]5(C)[C@@H](C6=CC(=O)OC6)CC[C@]5(O)[C@@H]4CC[C@]3(O)C2)[C@H](O)[C@H](O)[C@H]1O`, the Potency entry in experiment [1], in [16], in experiment [8], in experiment [12], in experiment [14] and in experiment [17] was “inactive” in each case. Further, the Potency in experiment [2] is 33.5 nM (active) and 53.1 nM (active) and 20.6 nM (active); in experiment [15], 59.6 nM (active) and 37.6 nM (active) and 32.6 nM (active); in [18], 0.268 µM (active). For the same compound, the result in [4], in [5], in [6], in [7], in [9] and in experiment [10] was inactive. Also, the outcome in [11] and in experiment [13] was inactive.

On to `Cc1cc(C)c(C2=C(OC(=O)CC(C)(C)C)C3(CCCC3)OC2=O)c(C)c1`, for which the Potency entry in [1], in experiment [2], in experiment [15], in [12], in experiment [14] and in experiment [17] was “inactive” throughout. In experiment [3], the Potency is 12.8 µM (active). For the same compound, the compound was classed as inactive in [4], in experiment [5], in experiment [6], in experiment [7], in [9] and in [10]. The result in experiment [11] and in experiment [13] was inactive.

As to `COP(=O)(OC)SCn1c(=O)oc2cc(Cl)cnc21`, the Potency result in experiment [1], in [2], in [19], in [16], in [12] and in [14] was “inactive” each time. In experiment [17], the Potency result was “inactive”. Moreover, the outcome in experiment [4], in experiment [5], in [6], in experiment [7], in experiment [9] and in [10] was inactive. Further, the compound was called inactive in experiment [11] and in experiment [13].

As to `O=C(NC(=O)c1c(F)cccc1F)Nc1cc(Cl)c(OC(F)(F)C(F)F)c(Cl)c1`, the Potency result in [1], in [2], in [15], in experiment [19], in experiment [8] and in experiment [12] was “inactive” each time. The Potency result in experiment [14] and in [18] was “inactive” throughout. For the same compound, in [3], the Potency was 19.3 µM (active). Also, the outcome in [4], in experiment [5], in experiment [6], in experiment [7], in experiment [9] and in experiment [10] was inactive. The compound was classed as inactive in [11] and in experiment [13].

As to `ClCc1ccc(Cl)cc1Cl`, the Potency result in [1], in [2], in experiment [19], in experiment [8], in experiment [12] and in experiment [14] was “inactive” in each case. For the same compound, the Potency entry in [17] and in experiment [18] was “inactive” in each case. Besides, the call in [4], in experiment [5], in [6], in experiment [7], in experiment [9] and in experiment [10] was inactive. Also, the compound was called inactive in experiment [11] and in experiment [13].

For the compound `BrC(Br)C(Br)(Br)Br`, the Potency result in experiment [1], in experiment [2], in [15], in [19], in experiment [8] and in experiment [12] was “inactive” throughout. In addition, the Potency entry in experiment [14] and in experiment [17] was “inactive” throughout. The compound was called inactive in [4], in experiment [5], in [6], in experiment [7], in [9] and in [10]. The compound was called inactive in experiment [11] and in experiment [13].

As to `CCOCCOC(C)=O`, the Potency entry in experiment [1], in experiment [2], in experiment [15], in experiment [19], in [16] and in [8] was “inactive” throughout. In addition, the Potency result in experiment [14] and in [17] was “inactive” each time. The compound was classed as inactive in experiment [4], in [5], in [6], in [7], in experiment [9] and in experiment [10]. The outcome in [11] and in experiment [13] was inactive.
